Molecules are shown by their SMILES. About 1,500 (0.5%) of roughly 300,000 compounds were called active. The full list was thinned out, with actives kept by preference. A number with no mark means an inactive call.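 Rule for the calls: active = inhibition above the mean of all tested compounds plus 3 SD, set per screening campaign (cut at about 17% in these data); inactive = the rest.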

The assay has as its system cathepsin L1 (Fasciola hepatica). Description: Fasciola hepatica cathepsin L1 inhibitors, primary screen, counter-screen for PFM18AAP inhibitor project, biochemical, QFRET, fluorogenic peptide substrate (AID 1906).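 Note: 0% = plate median of test compound wells and 100% = 1 µM Z-Phe-Ala-diazomethylketone.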 The conditions noted are these: recombinant F. hepatica cathepsin L1, Z-Leu-Arg-MCA fluorescence; at 5.96 µM; stronger effect = higher value. On the technique in general: A counterscreen serves to expose hits that act by an unwanted route or on another target.
Turning to `CC1CC(C)CN(CCC(=O)Nc2ccc3c(c2)CCC3)C1` (centres undefined), the inhibition was 40.7% (active).

`COc1ccc(CNC(=O)CCN2C(=O)c3ccccc3C2=O)cc1`: the inhibition is -1.89%.

Turning to `CCCNC(=O)C(=O)Nc1cc2c3c(c1)CCC(=O)N3CCC2`, the inhibition is 57.1% (active).

As for `CCn1cc(C(=O)N2CCN(C3CCCCC3)CC2)c2cc(OC)c(OC)cc2c1=O`, the inhibition was 20.3% (active). For the compound `CC(=O)N1C(=O)/C(=C2\SC(=S)N(NC(=O)c3ccc(O)cc3)C2=O)c2ccccc21`, the inhibition was 20.6% (active).

As to `CCc1ccccc1NC(=O)CSc1nnc([C@@H](NC(=O)OC(C)(C)C)C(C)CC)o1` (some centres undefined), the inhibition is 36.5% (active). The figure for `COc1ccc(Cl)cc1NC(=O)CCN1CCOCC1` is -1.4%; for `O=C(Cc1ccccc1)Nc1cccc(NC(=O)c2ccccc2)c1` it is -2.42%; for `O=C(CSc1nc2ccccc2[nH]1)Nc1nc(-c2ccccc2)c(-c2ccccc2)o1` it is 17.5% (active). Take `CS(=O)(=O)c1ccc(Cl)c(NC(=O)COC(=O)c2ncc(Cl)c(Cl)c2Cl)c1`: the inhibition is -5.36%. The figure for `Cc1cc(CNC(=O)C2CCC(=O)N(CCc3ccc(Cl)cc3)C2)no1` (centres undefined) is 1.95%. The same measure for `CCN(C(=O)CN1CCN(Cc2ccccc2)CC1)c1c(N)n(Cc2ccccc2)c(=O)[nH]c1=O`: -1.57%.

`CCOC(=O)C(C)n1nc(-c2ccccc2)c2ccccc2c1=O` (centres undefined): the inhibition is 3.78%. As to `O=C(CSCc1cccs1)N1CCCC1`, the inhibition was -3.58%. The figure for `COC(=O)[C@H](C)NC(=O)Nc1ccc(OC(F)(F)F)cc1` is -1.87%. In the case of `COCCN(C(=O)C(C)C)c1nnc(-c2ccc(C(C)(C)C)cc2)s1`, the inhibition is 3.51%. `COc1cc(OC)nc(N/N=C(\c2ccccc2)c2ccncc2)n1`: the inhibition was 1.22%.

Turning to `CCOC(=O)c1cc(NC(=O)c2cccnc2)ccn1`, the inhibition was -0.7%. As to `COc1ccc(CC(NC(C)=O)C(=O)N2CCN(C(=O)Nc3cccc(Cl)c3)CC2)cc1OC` (centres undefined), the inhibition was -4.54%. The same measure for `CCOC(=O)NC(=O)CSc1nnc(SCCC(=O)O)s1`: -3.27%; for `C/C(=N\NC(=O)c1ccc2ccccc2c1)c1cccnc1`: 0.17%; for `Cc1cc(C)c(C#N)c(SCC(=O)Nc2ccccc2)n1`: 39.5% (active). Take `COc1ccc(C=C(C#N)C#N)c(CSc2ccccn2)c1`: the inhibition is -4.15%. The figure for `CCOc1cc(N2CCOCC2)c(OCC)cc1NC(=O)COc1cccc(Cl)c1` is 30.1% (active). The figure for `Cc1cc(C)n(-c2nc(O)cc(=O)[nH]2)n1` is -2.61%; for `O=C(O)c1cccnc1NC1CCCC1` it is 1.66%.

On to `O=C(CN1CCN(S(=O)(=O)c2ccc(F)cc2)CC1)NC1CC1`, for which the inhibition is 0.44%.

`COC(=O)c1ccccc1Oc1c(F)c(F)nc(N2CCOCC2)c1F`: the inhibition was 0.49%.

As to `CC(=O)N(C1=C(Cl)C(=O)c2ccccc2C1=O)c1ccc(C(=O)O)cc1`, the inhibition was 41.1% (active). In the case of `CCC(C)N1CC(=O)N2Cc3[nH]c4ccccc4c3C[C@H]2C1=O` (some centres undefined), the inhibition is 5.23%. The figure for `COc1cccc(N(C(=O)C2COc3ccccc3O2)C(C(=O)NC2CCCCC2)c2ccc(O)cc2)c1` (centres undefined) is 4.68%; for `CC(C)C(=O)Nc1c(O)c2ccccc2[nH]c1=O` it is -1.29%; for `Cc1ccc(NC(=S)N(CCN2CCCCC2)Cc2ccco2)cc1C` it is -2.51%. As to `COC(C/C=C/C(=O)[C@@H](C)OCc1ccccc1)OC`, the inhibition was -1.49%. The figure for `O=C(NC(=S)NC1CCS(=O)(=O)C1)c1cccc([N+](=O)[O-])c1` (centres undefined) is -1.84%. The figure for `O=C(CCl)Nc1cccc(CP(=O)(c2ccccc2)c2ccccc2)c1` is 72% (active). Regarding `Cc1cc(NC(=O)CCC(=O)N(c2cccc(F)c2)C(C(=O)NC2CCCC2)c2ccncc2)no1` (centres undefined), the inhibition was -0.94%.

For `CCOc1ccc2nc(/N=C/c3nc(-c4ccccc4)oc3O)sc2c1`, the inhibition was 5.43%. As to `COc1ccc(CN(C)C(=O)CC(c2ccccc2)c2ccccc2)cc1`, the inhibition was 2.03%. The same measure for `CCOC(=O)C1=C(O)/C(=C/c2cc(C)n(-c3ccccc3)c2C)N=C1C`: -0.93%; for `Cc1ccc(C)c(Cn2nnc3c(=O)[nH]c(C(=O)Nc4ccc(F)cc4)nc32)c1`: 0.39%; for `COc1ccc(-n2nc(C(=O)NCC(=O)N3CCN(c4ccccc4OC)CC3)c3ccccc3c2=O)c(OC)c1`: 0.09%. The same measure for `Cc1ccc(N(NC(=O)C(C)(C)O)C(=O)c2ccccc2)cc1C`: 1.52%; for `Cc1oc2c(c1C(=O)N1CCOCC1)C(=O)c1ccccc1C2=O`: 18.4% (active). Regarding `COc1ccccc1C(=O)NC(CCSC)C(=O)NNC(=O)c1ccccc1C` (centres undefined), the inhibition is 7.41%. Turning to `Cc1ccccc1-c1ccc(Nc2ccc(C(=O)N3CCOCC3)cc2)nn1`, the inhibition was 0.35%. With `CCCCCNC(=O)C1c2ccccc2Oc2ccccc21`, the inhibition is -9%. Regarding `Cc1cccc2sc(N(CCCN(C)C)C(=O)CCS(=O)(=O)c3ccccc3)nc12`, the inhibition was 28.5% (active). Consider `CN(C)C(CNC(=O)c1cccc(S(=O)(=O)Nc2ccc(Br)cc2)c1)c1ccco1` (centres undefined), for which the inhibition is -0.56%.

With `O=C(NCc1ccccc1Cl)C1CCCN1S(=O)(=O)c1ccc(F)cc1` (centres undefined), the inhibition is -1.27%. The figure for `CN(CC(=O)Nc1cccc(F)c1)C(=O)C1CSC2(C)CCC(=O)N12` (centres undefined) is -4.97%; for `Cc1cc(C)c(C#N)c(SCc2ccccc2C(=O)O)n1` it is -2.52%. The figure for `O=C(O)CC(c1ccccc1F)N1Cc2ccccc2C1=O` (centres undefined) is 0.38%; for `CCn1c(SCC(=O)NC2=NCCS2)nnc1C(C)NC(=O)c1ccccc1F` (centres undefined) it is -7.21%; for `CCCCCCCNC(=O)C1(CC2CC(c3cccc(Br)c3)=NO2)CCN(C(=O)c2cc(OCC)c(OCC)c(OCC)c2)CC1` (centres undefined) it is 30% (active).

For `CN(C)C(CNC(=O)CCCOc1ccccc1)c1ccco1` (centres undefined), the inhibition is -6.17%. On to `Cc1cc(=O)[nH]c2nnnn12`, for which the inhibition was 0.51%. The same measure for `COc1ccc(NC(=O)COC(=O)CNC(=O)C2CCCCC2)cc1`: 32.3% (active); for `CCCCC(CC)CNCc1cccn1CCN1CCOCC1` (centres undefined): -3.94%.

In the case of `Cc1ccc(Nc2c(F)c(F)c(F)c(F)c2C(=O)O)c(C)c1`, the inhibition is -4.87%. As for `CS(=O)(=O)n1nc(-c2ccccc2)nc1NCc1ccco1`, the inhibition is 0.56%. The figure for `Cc1ccc(NC(=O)CSc2nnc(COc3ccccc3C)o2)cc1` is 2.58%; for `CCOC(=O)c1ccc(-c2ccc(C(=O)Nc3cccnc3)o2)cc1` it is 19% (active); for `COc1ccccc1Oc1ccc(N/C=C2/CCCC2=O)cc1` it is 6.01%. Consider `Cc1cnc(C(=O)Oc2cccc(Cl)c2Cl)cn1`, for which the inhibition was -0.8%. For `CCOC(=O)C(C)n1cnc2scc(-c3ccc(C)c(C)c3)c2c1=O` (centres undefined), the inhibition was 3.75%. The figure for `COc1ccc(CNC(=O)COC(=O)/C=C/c2ccc(S(=O)(=O)N3CCOCC3)cc2)cc1` is 0.44%; for `O=C(OCN1C(=O)c2ccccc2C1=O)/C(=C\c1ccco1)NC(=O)c1ccccc1` it is 83.3% (active); for `Cc1ccc(OCCNC(=O)CCNS(=O)(=O)c2ccc(Br)cc2)cc1` it is 0.55%. The figure for `CCOc1cc(N2CCOCC2)c(OCC)cc1NC(=O)COc1cccc2cccnc12` is -0.24%. Consider `Cc1cccc(NC(=O)c2cc(S(=O)(=O)N3CCC4(CC3)OCCO4)ccc2F)c1`, for which the inhibition was -2.65%. As to `O=C(CN1CCN(S(=O)(=O)c2ccc(Cl)s2)CC1)NCc1ccc(Cl)cc1`, the inhibition was -3.91%. As for `CCc1c(C)nc(SCC(=O)NC2CCCC2)[nH]c1=O`, the inhibition was 0.66%.

Turning to `O=C1c2cccnc2C(=O)N1Cc1cccs1`, the inhibition was 0.86%. The figure for `COc1ccc(S(=O)(=O)N2CCOC2CNC(=O)C(=O)NCc2ccncc2)cc1C` (centres undefined) is -2.32%. The same measure for `CCOc1cc(C)ccc1OCc1nnc(SCC(=O)Nc2cccc(C(=O)O)c2)n1-c1ccccc1`: -6.39%. The same measure for `COc1ccc(COC(=O)NC(C(=O)O)c2ccccc2)cc1` (centres undefined): 0.08%; for `CC[N+](C)(CC)CCC[n+]1c(-c2ccccc2)c2cc(N)ccc2c2ccc(N)cc21`: 108% (active). With `NC(=O)C1CCN(C(=O)/C(=C/c2ccco2)NC(=O)c2ccccc2)CC1`, the inhibition is 3.81%. With `Cc1c(C=O)c2ccccc2n1CCOc1ccccc1`, the inhibition is 1.89%. The same measure for `C/C(=N\NC(=O)c1cccnc1)c1ccc(-c2ccccc2)cc1`: 2.6%; for `CCC(=O)Nc1nc(OC)cc(OC)n1`: 3.53%; for `O=c1[nH]c(/C=C/c2cccc(Br)c2)nc2ccccc12`: 49.9% (active). The same measure for `Cc1onc(-c2ccccc2)c1C(=O)NNC(=S)NC(=O)c1ccc(F)cc1`: 6.16%; for `COc1ccc(CNC(=O)C2(CC3CC(c4ccccc4)=NO3)CCN(C(=O)c3cccc(O)c3)CC2)cc1` (centres undefined): -1.66%; for `O=C(N/N=C/c1ccc([N+](=O)[O-])o1)c1cn(-c2ccccc2)nc1-c1ccc(F)cc1`: 1.54%. `Cc1c(C(=O)OC(C)C)sc(NC(=O)c2cccnc2)c1C#N`: the inhibition was 2.51%.

Consider `Cc1ccc(CNC(=O)Cn2cnc(S(=O)(=O)N3CCCCC3)c2)o1`, for which the inhibition is 17.4% (active). With `CCCC(=O)Nc1cc(OCC)c(NC(=O)NC2CCCCC2)cc1OCC`, the inhibition was -3.59%.

`COc1ccc(NC(=O)CN(C)C(=O)CNC(=O)C2CCCCC2)cc1`: the inhibition was -1.07%. As to `NC(=O)COc1ccccc1C(=O)NC12CC3CC(CC(C3)C1)C2`, the inhibition was -1.07%.

As to `CC(=O)N1CCc2c(sc(NC(=O)CCS(=O)(=O)c3ccc(C)cc3)c2C(N)=O)C1`, the inhibition is -1.1%. The same measure for `O=C(NCc1ccco1)/C(=C/c1ccco1)NC(=O)c1ccccc1`: 8.99%; for `CC(=O)c1cccc(NC(=S)N2CCN(S(C)(=O)=O)CC2)c1`: -1.96%.

Broadly, the inhibition is the drop in the measured response relative to a control, in per cent.

These data come from PubChem BioAssay AID1906 (The Scripps Research Institute Molecular Screening Center, 2009).
